Measurements from PubChem BioAssay (NCATS).
Inconclusive results are not listed. Active and inactive are the calls of the source. Calls come from the whole dose curve; as a rule, active = well fitted curve in the direction sought with a large enough effect; inconclusive = small, poorly fitted or top-dose-only effect, or another doubt; inactive = no such curve, though single readings can be large; an effect the other way counts as inactive or inconclusive.

How the values were obtained:
MCC-13 = test: qHTS assay to identify novel small-molecules to repurpose for Merkel cell carcinoma treatment (AID 1296009); conditions: MCC and control cell lines, CellTiter-Glo viability, 72 h; series mostly up to 46 µM; note: nearly all actives have a fitted effect of over 60% in size
Summary of the method: (§1)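 Luminescence from CellTiter-Glo, read 10 min after addition at room temperature, reported viability following a 72 hr, 37 degree celsius treatment with NPC or MIPE compounds in titration; values normalized to plate controls.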

MCC-26 = test: as above; conditions: MCC and control cell lines, CellTiter-Glo viability, 72 h; series mostly up to 46 µM
Summary of the method: as §1

MKL-1 = test: as above; conditions: MCC and control cell lines, CellTiter-Glo viability, 72 h; series mostly up to 46 µM
Summary of the method: as §1

MKL-2 = test: as above; conditions: MCC and control cell lines, CellTiter-Glo viability, 72 h; series mostly up to 46 µM
Summary of the method: as §1

UISO = test: as above; conditions: MCC and control cell lines, CellTiter-Glo viability, 72 h; series mostly up to 46 µM
Summary of the method: as §1

WaGa = test: as above; conditions: MCC and control cell lines, CellTiter-Glo viability, 72 h; series mostly up to 46 µM
Summary of the method: as §1

C33A = test: Primary qHTS to identify gynecologic anti-cancer compounds using libraries of approved drugs and bioactive compounds (AID 1345084); conditions: Gynecologic cancer cell panel viability, ATPlite luminescence, 48 h; series mostly up to 57.5 µM; note: nearly all actives have a fitted effect of over 55% in size
Summary of the method: (§2)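 Cells, 1,000 per well, plated 16 h, then exposed 48 h at 37 C to compounds. Viability by ATPlite luminescence after 15 min at room temperature.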

CAOV3 = test: as above; conditions: Gynecologic cancer cell panel viability, ATPlite luminescence, 48 h; series mostly up to 57.5 µM
Summary of the method: as §2

CASKI = test: as above; conditions: Gynecologic cancer cell panel viability, ATPlite luminescence, 48 h; series mostly up to 57.5 µM
Summary of the method: as §2

Es-2 = test: as above; conditions: Gynecologic cancer cell panel viability, ATPlite luminescence, 48 h; series mostly up to 57.5 µM
Summary of the method: as §2

HeLa = test: as above; conditions: Gynecologic cancer cell panel viability, ATPlite luminescence, 48 h; series mostly up to 57.5 µM
Summary of the method: as §2

Hek293T = test: as above; conditions: Gynecologic cancer cell panel viability, ATPlite luminescence, 48 h, control line for the selectivity index; series mostly up to 57.5 µM
Summary of the method: as §2

JEG-3 = test: as above; conditions: Gynecologic cancer cell panel viability, ATPlite luminescence, 48 h; series mostly up to 57.5 µM
Summary of the method: as §2

OV90 = test: as above; conditions: Gynecologic cancer cell panel viability, ATPlite luminescence, 48 h; series mostly up to 57.5 µM
Summary of the method: as §2

PA-1 = test: as above; conditions: Gynecologic cancer cell panel viability, ATPlite luminescence, 48 h; series mostly up to 57.5 µM
Summary of the method: as §2

SKOV3 = test: as above; conditions: Gynecologic cancer cell panel viability, ATPlite luminescence, 48 h; series mostly up to 57.5 µM
Summary of the method: as §2

Tov-21-G = test: as above; conditions: Gynecologic cancer cell panel viability, ATPlite luminescence, 48 h; series mostly up to 57.5 µM
Summary of the method: as §2

Tov112D = test: as above; conditions: Gynecologic cancer cell panel viability, ATPlite luminescence, 48 h; series mostly up to 57.5 µM
Summary of the method: as §2

[1] = Drug repurposing screens with cells derived from glioblastoma tumor samples (AID 1345199); conditions: GBM patient neurospheres viability, ATP luminescence, 48 h; note: nearly all actives have a fitted effect of over 40% in size; note: potency is the fitted concentration of half-maximal effect
Summary of the method: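 Primary testing used CD133+ neurospheres from four GBM patients, seven concentrations, 48 h exposure and ATP-based viability; confirmation added three slower-growing patient lines.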

[2] = at 45.9 µM (top of the series), tumour line B
[3] = at 45.9 µM (top of the series), tumour line D
[4] = at 46 µM (top of the series), tumour line A
% is set by controls: 0 for no effect and ±100 for the full control effect.

CC(C)C(Br)C(=O)NC(N)=O (stereo unspecified)
inactive: Potency (MCC-13) | Potency (MCC-26) | Potency (MKL-1) | Potency (MKL-2) | Potency (UISO) | Potency (WaGa) | Potency (C33A) | Potency (CAOV3) | Potency (CASKI) | Potency (Es-2) | Potency (HeLa) | Potency (Hek293T) | Potency (JEG-3) | Potency (OV90) | Potency (PA-1) | Potency (SKOV3) | Potency (Tov-21-G) | Potency (Tov112D) | activity, negative = cell killing [1, 2] -3.2% | activity, negative = cell killing [1, 3] -12.7% | activity, negative = cell killing [1, 4] -8.61%

CCCOC(=O)Cc1ccc(OCC(=O)N(CC)CC)c(OC)c1
inactive: Potency (MCC-13) | Potency (MCC-26) | Potency (MKL-1) | Potency (MKL-2) | Potency (UISO) | Potency (WaGa) | Potency (C33A) | Potency (CAOV3) | Potency (CASKI) | Potency (Es-2) | Potency (HeLa) | Potency (Hek293T) | Potency (JEG-3) | Potency (OV90) | Potency (PA-1) | Potency (Tov-21-G) | Potency (Tov112D) | activity, negative = cell killing [1, 2] -0.689% | activity, negative = cell killing [1, 3] -1.94% | activity, negative = cell killing [1, 4] -27.4%

C[C@]12CC[C@H]3[C@@H](CCC4=CC(=O)CC[C@@]43C)[C@@H]1CC[C@@H]2C(=O)O
inactive: Potency (MCC-13) | Potency (MCC-26) | Potency (MKL-1) | Potency (MKL-2) | Potency (UISO) | Potency (WaGa) | Potency (C33A) | Potency (CAOV3) | Potency (CASKI) | Potency (Es-2) | Potency (Hek293T) | Potency (JEG-3) | Potency (OV90) | Potency (PA-1) | Potency (SKOV3) | Potency (Tov-21-G) | Potency (Tov112D)

CCC1(c2ccccc2)CCC(=O)NC1=O (stereo unspecified)
inactive: Potency (MCC-13) | Potency (MCC-26) | Potency (MKL-1) | Potency (MKL-2) | Potency (UISO) | Potency (WaGa) | Potency (C33A) | Potency (CASKI) | Potency (Es-2) | Potency (HeLa) | Potency (Hek293T) | Potency (JEG-3) | Potency (OV90) | Potency (PA-1) | Potency (SKOV3) | Potency (Tov-21-G) | Potency (Tov112D) | activity, negative = cell killing [1, 2] -10.4% | activity, negative = cell killing [1, 3] -10.3% | activity, negative = cell killing [1, 4] -28.9%

CCCCC1C(=O)NC(=O)N(C2CCCCC2)C1=O (stereo unspecified)
inactive: Potency (MCC-13) | Potency (MCC-26) | Potency (MKL-1) | Potency (MKL-2) | Potency (UISO) | Potency (WaGa) | Potency (C33A) | Potency (CAOV3) | Potency (CASKI) | Potency (Es-2) | Potency (HeLa) | Potency (Hek293T) | Potency (JEG-3) | Potency (OV90) | Potency (PA-1) | Potency (SKOV3) | Potency (Tov-21-G) | Potency (Tov112D) | activity, negative = cell killing [1, 2] 0.883% | activity, negative = cell killing [1, 3] 0.724% | activity, negative = cell killing [1, 4] -28.6%

CC(Cc1ccc2c(c1)OCO2)NO (stereo unspecified)
inactive: Potency (MCC-13) | Potency (MCC-26) | Potency (MKL-1) | Potency (MKL-2) | Potency (UISO) | Potency (WaGa) | Potency (C33A) | Potency (CAOV3) | Potency (CASKI) | Potency (Es-2) | Potency (HeLa) | Potency (Hek293T) | Potency (JEG-3) | Potency (OV90) | Potency (PA-1) | Potency (SKOV3) | Potency (Tov-21-G) | Potency (Tov112D) | activity, negative = cell killing ([1]; at 108 µM (top of the series), tumour line B) -8.99% | activity, negative = cell killing ([1]; at 108 µM (top of the series), tumour line D) -8.83%

CC(Cc1ccccc1)NCc1ccccc1Cl (stereo unspecified)
inactive: Potency (MCC-13) | Potency (MCC-26) | Potency (MKL-1) | Potency (MKL-2) | Potency (UISO) | Potency (WaGa) | Potency (C33A) | Potency (CAOV3) | Potency (CASKI) | Potency (Es-2) | Potency (HeLa) | Potency (Hek293T) | Potency (JEG-3) | Potency (OV90) | Potency (PA-1) | Potency (SKOV3) | Potency (Tov-21-G) | Potency (Tov112D) | activity, negative = cell killing [1, 2] -13.4% | activity, negative = cell killing [1, 3] -38.9%
active: Potency ([1]; tumour line A) 14.1 µM

Cc1nc2ccccc2c(=O)n1-c1ccccc1Cl
inactive: Potency (MCC-13) | Potency (MCC-26) | Potency (MKL-1) | Potency (MKL-2) | Potency (UISO) | Potency (WaGa) | Potency (C33A) | Potency (CAOV3) | Potency (Es-2) | Potency (HeLa) | Potency (Hek293T) | Potency (JEG-3) | Potency (OV90) | Potency (PA-1) | Potency (SKOV3) | Potency (Tov-21-G) | Potency (Tov112D) | activity, negative = cell killing ([1]; at 91.6 µM (top of the series), tumour line B) -7.8% | activity, negative = cell killing ([1]; at 91.6 µM (top of the series), tumour line D) -27.3%
active: Potency ([1]; tumour line A) 39.8 µM

CN1C[C@@H](NS(=O)(=O)N(C)C)C[C@@H]2c3cccc4c3c(cn4C)C[C@H]21
inactive: Potency (MCC-13) | Potency (MCC-26) | Potency (MKL-1) | Potency (MKL-2) | Potency (UISO) | Potency (WaGa) | Potency (C33A) | Potency (CAOV3) | Potency (CASKI) | Potency (Es-2) | Potency (HeLa) | Potency (Hek293T) | Potency (JEG-3) | Potency (OV90) | Potency (PA-1) | Potency (SKOV3) | Potency (Tov-21-G) | Potency (Tov112D) | activity, negative = cell killing [1, 2] -15.4% | activity, negative = cell killing [1, 3] -25.6%
active: Potency ([1]; tumour line A) 10 µM

CCS(=O)(=O)C(C)(C)S(=O)(=O)CC
inactive: Potency (MCC-13) | Potency (MCC-26) | Potency (MKL-1) | Potency (MKL-2) | Potency (UISO) | Potency (WaGa) | Potency (C33A) | Potency (CAOV3) | Potency (CASKI) | Potency (Es-2) | Potency (HeLa) | Potency (Hek293T) | Potency (JEG-3) | Potency (OV90) | Potency (PA-1) | Potency (SKOV3) | Potency (Tov-21-G) | Potency (Tov112D) | activity, negative = cell killing [1, 2] -4.87% | activity, negative = cell killing [1, 3] 5.45%

OC(c1ccccc1)(c1ccccc1)C1CCNCC1
inactive: Potency (MCC-13) | Potency (MCC-26) | Potency (MKL-1) | Potency (MKL-2) | Potency (UISO) | Potency (WaGa) | Potency (C33A) | Potency (CASKI) | Potency (Es-2) | Potency (HeLa) | Potency (Hek293T) | Potency (JEG-3) | Potency (OV90) | Potency (PA-1) | Potency (SKOV3) | Potency (Tov-21-G) | Potency (Tov112D) | activity, negative = cell killing ([1]; at 21.2 µM (top of the series), tumour line B) -16.1% | activity, negative = cell killing ([1]; at 21.2 µM (top of the series), tumour line D) -0.163%

COc1ccc(C(=O)N2CCCC2=O)cc1
inactive: Potency (MCC-13) | Potency (MCC-26) | Potency (MKL-1) | Potency (MKL-2) | Potency (UISO) | Potency (WaGa) | Potency (C33A) | Potency (CAOV3) | Potency (CASKI) | Potency (Es-2) | Potency (HeLa) | Potency (Hek293T) | Potency (JEG-3) | Potency (OV90) | Potency (PA-1) | Potency (SKOV3) | Potency (Tov-21-G) | Potency (Tov112D) | activity, negative = cell killing [1, 2] -4.07% | activity, negative = cell killing [1, 3] -13.6%

CNC(C)Cc1ccccc1OC (stereo unspecified)
inactive: Potency (MCC-13) | Potency (MCC-26) | Potency (MKL-1) | Potency (MKL-2) | Potency (UISO) | Potency (WaGa) | Potency (C33A) | Potency (CAOV3) | Potency (CASKI) | Potency (Es-2) | Potency (HeLa) | Potency (Hek293T) | Potency (JEG-3) | Potency (OV90) | Potency (PA-1) | Potency (SKOV3) | Potency (Tov-21-G) | Potency (Tov112D) | activity, negative = cell killing [1, 2] -11.6% | activity, negative = cell killing [1, 3] -21% | activity, negative = cell killing [1, 4] -24.5%
